Compounds with a hit are over-represented: about 6% of the library has one in this group of screens.
Chronic BCR inh: inhibitors of chronic active B-cell receptor signaling; ABC-DLBCL IkBa-CBG/CBR reporter, luminescence ratio, 4 h; Potency, µM (top dose mostly 46.1 µM), hits mostly inhibitors; hit rate 0.05% among 340,000; active = well fitted inhibition curve with a large enough effect in the signal ratio, with a control signal flat, not every such curve was filed as active; inconclusive = small, poorly fitted or top-dose-only effect, or effect the other way, or a change in a side signal; the % refers to the signal ratio
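Doxycycline induced both beetle luciferases in TMD8 lymphoma cells; IKK-driven degradation limits the IkappaBalpha-fused green signal, while red luminescence normalises for cell number and nonspecific effects. Compounds tested up to 46 uM, 4 hrs.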
D3 ag: agonists of human D3 dopamine receptor; D3R DiscoveRx beta-arrestin cells, luminescence, 90 min; max activation, %; hit rate 0.58% among 410,000; in the data active = max activation above about 30%
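Cells at 1500/well, incubated overnight, then treated with pinned compounds (dopamine as control) for 90 min at 37 degrees C. DiscoveRx reagent added for 30 - 60 minutes at room temperature; luminescence read.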
D1 ag: human D1 receptor agonism; hit rate 1% among 360,000; HEK293 T-REx D1 cells, calcium flux, agonist mode; activation, % at 2 µM; P21728; in the data active = activation above about 30%
Target sequence (P21728 whole entry, looked up): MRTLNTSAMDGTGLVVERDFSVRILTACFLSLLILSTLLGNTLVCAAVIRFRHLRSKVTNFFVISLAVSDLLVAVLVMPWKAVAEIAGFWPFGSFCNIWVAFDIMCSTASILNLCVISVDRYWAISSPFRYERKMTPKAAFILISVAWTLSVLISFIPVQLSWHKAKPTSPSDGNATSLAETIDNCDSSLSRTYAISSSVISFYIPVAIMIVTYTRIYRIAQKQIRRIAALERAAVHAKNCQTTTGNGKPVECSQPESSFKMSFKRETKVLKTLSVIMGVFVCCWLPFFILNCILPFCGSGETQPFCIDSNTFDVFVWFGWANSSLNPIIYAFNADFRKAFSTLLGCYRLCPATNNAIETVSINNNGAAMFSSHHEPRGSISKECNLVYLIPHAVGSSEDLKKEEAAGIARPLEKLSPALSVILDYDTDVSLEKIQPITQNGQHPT
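Inducible HEK293 T-REx D1 cells, force-coupled to calcium signalling, were plated at 4000 cells/well with tetracycline and held overnight at 30 C. After no-wash calcium dye loading, compound-evoked calcium rise over 180 s flagged agonists.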
D1 antag: blocks dopamine activation of the human D1 receptor; hit rate 3.2% among 360,000; activity change, negative = inhibition, % at 10 µM; HEK293 TREx D1 cells, calcium flux, dopamine EC80; stronger effect = lower value; in the data active = activity change below about -30%
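Using tetracycline-induced force-coupled D1 Hek293 cells and a calcium dye, signals were followed for 180 s after compound, then for 180 s after EC80 dopamine, to detect inhibitors.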
D1 PAM: human D1 dopamine receptor positive modulation | potentiation, % at 10 µM | P21728 | HEK293 TREx D1 cells, calcium flux, dopamine EC20 potentiation | hit rate 0.036% among 360,000 | AID 504651; in the data active = potentiation above about 30%
D3 antag: D3 dopamine receptor (human) antagonism; hit rate 2.5% among 360,000; AID 652054; P35462; max response, negative = inhibition, %; D3R cells, DiscoveRx beta-arrestin luminescence, antagonist mode; stronger effect = lower value; in the data active = max response below about -50%; inconclusive = no clear call, values can overlap the other calls
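Cells expressing the human receptor were seeded at 1500 cells/well, incubated overnight at 37 degrees C in 5% CO2, then exposed to library compounds with dopamine controls for 90 minutes at 37 degrees C before luminescent detection.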
Large screens that a line does not name were inactive.

CC(=O)Nc1ccc(S(=O)(=O)Oc2ccc3c(c2)C(C)=CC(C)(C)N3)cc1	D1 antag -42 (no result: D3 ag, D3 antag)
CC(C)CN(C[C@@H](OP(=O)(O)O)[C@H](Cc1ccccc1)NC(=O)O[C@H]1CCOC1)S(=O)(=O)c1ccc(N)cc1	none (no result: Chronic BCR inh, D1 ag, D1 antag, D1 PAM, D3 antag)
COc1ccccc1N1CCN(c2nc3ccc(C)cc3n3nnnc23)CC1	D1 antag -30 (no result: Chronic BCR inh, D3 antag)
Cc1cc(Cl)ccc1OCCCC(=O)N1CCN(C)CC1	none
O=C(CSc1nc2c([nH]c3ccccc32)c(=O)n1-c1ccccc1F)Nc1ccccc1C(F)(F)F	none (no result: Chronic BCR inh, D3 antag)
COc1ccc(S(=O)(=O)NCCS(=O)(=O)N2CCN(c3ccccc3)CC2)cc1OC	none (no result: Chronic BCR inh, D3 antag)
Cc1cc(C)nc(SCC(=O)Nc2nc(-c3ccccc3)c(-c3ccccc3)o2)n1	Chronic BCR inh inconclusive, D3 ag 33
CCC(=O)N1c2ccccc2CC1C(=O)NCCCN1CCN(c2cccc(Cl)c2)CC1 (centres undefined)	D1 antag -53 (no result: Chronic BCR inh, D3 antag)
CCOC(=O)C1=C(CSc2nc3ccccc3s2)NC(=O)NC1c1ccc(OC)cc1 (centres undefined)	none
O=C(O)CN=C(Nc1cc(Cl)cc(Cl)c1)NC(c1ccccc1)c1ccccc1	none (no result: Chronic BCR inh, D1 ag, D1 antag, D1 PAM)
O=S(=O)(NCc1ccccc1)NCc1cccc(C(F)(F)F)c1	Chronic BCR inh inconclusive, D1 antag -38
Cc1ccc(N(CC(=O)NCCSc2ccccc2)S(=O)(=O)c2ccc(F)cc2)cc1	D1 antag -31.3 (no result: Chronic BCR inh, D3 antag)
Cc1ccc(C(=O)N/N=C/c2ccc(-c3cccc(Cl)c3)o2)cn1	Chronic BCR inh inconclusive
C/C(=N\Nc1ccc([N+](=O)[O-])cc1)c1ccc(O)cc1	Chronic BCR inh inconclusive, D1 ag 37
COc1ccccc1C(=O)Nc1ccc2nc(SCC(=O)N(C)C)sc2c1	Chronic BCR inh inconclusive
O=S(=O)(c1ccccc1)N(CC(O)COc1ccccc1)c1ccccc1 (centres undefined)	D1 antag -31
Cc1ccc(C(=O)N2CCN3C(=O)c4ccccc4C23c2ccccc2)cc1 (centres undefined)	Chronic BCR inh inconclusive, D1 antag -38
Cc1nc2c(-c3ccccc3)c(C)nn2c(C)c1CCC(=O)NCc1cccc(Cl)c1	none (no result: Chronic BCR inh, D3 antag)
COc1ccc(Cn2c(SCc3cc(C)ccc3C)nc3cc(OC)c(OC)cc3c2=N)cc1	D3 ag 44
CCOc1ccc(CCNC(=O)C2CCN(C(=O)N3CC(CC)Oc4ccc(C)cc43)CC2)cc1 (centres undefined)	none (no result: Chronic BCR inh, D3 antag)
Cc1ccc(NC(=O)C2CC(=O)N/C(=N/N=C/c3ccco3)S2)cc1C (centres undefined)	D1 antag -83
FC(F)(F)c1ccccc1/C=N/N1CCN(Cc2ccccc2)CC1	D3 antag -66
CCOC(=O)C1Cc2ccccc2CN1 (centres undefined)	D3 antag -66.4
C[C@H]1CN([C@@H](C)CO)C(=O)CCCn2nncc2CO[C@H]1CN(C)S(=O)(=O)c1cccs1	none (no result: Chronic BCR inh, D1 ag, D1 antag, D1 PAM)
CCC(C)Sc1ccc(-c2nc3cnccn3c2NC2CCCCC2)cc1 (centres undefined)	Chronic BCR inh inconclusive
CN=C1S/C(=C\c2cc(C)n(-c3ccccc3F)c2C)C(=O)N1C	D1 antag -43
COc1ccc(CCCc2nnc(SCC(=O)Nc3cc(F)ccc3C)o2)cc1	none (no result: Chronic BCR inh, D3 antag)
O=C(Nc1ccc(CN2CCOCC2)cc1)c1ccco1	D1 antag -35
O=C(/C=C/c1ccccc1[N+](=O)[O-])N1CCN(c2ccccc2F)CC1	D1 antag -68
CCOC(=O)Nc1nc2ccc(Cn3cccc3)cc2[nH]1	none (no result: Chronic BCR inh, D1 ag, D1 antag, D1 PAM)
Cc1ccc(NC(=O)c2oc3ccc(S(=O)(=O)N(C)C4CCCCC4)cc3c2C)c(C)c1	none (no result: D3 antag)
CCCCNC(=S)N1CCN(c2ccc(C(C)=O)cc2)CC1	none
CN1C(=O)NC(c2ccc([N+](=O)[O-])cc2)C2=C1CC(C)(C)CC2=O (centres undefined)	Chronic BCR inh inconclusive
O=C(COC(=O)c1cc(S(=O)(=O)NCc2ccccc2)ccc1O)NCc1ccccc1	none
CCOc1ccc(/C=C/C2=Cc3c(sc(NC(=O)CSc4n[nH]c(N)n4)c3C#N)C(C)(C)C2)cc1	D1 ag 60, D1 PAM 31
Cn1cc(CN2CCCC(C(=O)c3cc(F)ccc3F)C2)c2ccccc21 (centres undefined)	Chronic BCR inh inconclusive, D3 antag -64
Cc1ccc(OCC(=O)NNC(=O)c2cc(S(=O)(=O)N(C)C)ccc2N2CCCC2)cc1	none (no result: Chronic BCR inh, D1 ag, D1 antag, D1 PAM)
CCc1ccc(NC(=O)CSc2c(C)cnc3c2c(=O)n(C)c(=O)n3C)cc1	none (no result: D1 antag, D3 antag)
COC(=O)C1(Cc2cc(-c3ccc(OC)cc3OC)no2)CCN(C(=O)OC(C)(C)C)CC1	Chronic BCR inh inconclusive, D3 ag 77
CCCCNC(=S)N=Nc1c(O)[nH]c2ccccc12	Chronic BCR inh inconclusive, D1 antag -31.2
C/C=C(\C)CN1CCN(c2ccccc2)CC1	D3 antag -71
Cc1ccc2c(c1)C1CN(C)CCC1N2C(=O)c1cccc(S(=O)(=O)N(C)C)c1 (centres undefined)	none
O=C(NCCc1ccc(F)cc1)C(=O)NCC(c1cccs1)S(=O)(=O)c1cccs1 (centres undefined)	D1 ag 42 (no result: D1 antag, D3 antag)
O=C1Nc2c(ccc(Cl)c2Cl)C(=O)C1(F)c1ccccc1 (centres undefined)	Chronic BCR inh inconclusive
COc1ccc(CCNC(=O)CCCn2c(=O)c3ccccc3n(Cc3ccccc3C#N)c2=O)cc1OC	none (no result: Chronic BCR inh, D3 antag)
COc1ccc([C@H]2CC(=O)C=C(c3ccccc3OC)C2)cc1OC	D1 antag -46
Cc1ccc(C(=O)c2c[nH]c(C(=O)NCc3cccnc3)c2)cc1	Chronic BCR inh inconclusive, D1 antag -49.4
CSc1ccc(CNC(=O)CCc2c(C)nn(-c3ccc(N4CCCC4)nn3)c2C)cc1	none (no result: Chronic BCR inh, D3 antag)
COc1ccc(N2CCN(CC(O)COc3ccccc3[N+](=O)[O-])CC2)cc1 (centres undefined)	D3 antag -54.1
O=c1c(=O)n(-c2cccc(Cl)c2)ccn1Cc1cccc(F)c1	none (no result: Chronic BCR inh, D3 antag)
CCCCn1c(N)c(N(CC(C)C)C(=O)Cn2c(=O)cnc3ccccc32)c(=O)[nH]c1=O	Chronic BCR inh inconclusive
COCCCNC(=O)CSc1nc2cc3c(cc2c(=O)n1CCCCCC(=O)NCc1ccc2c(c1)OCO2)OCO3	none (no result: D3 antag)
CC(=O)Oc1ccc(Cn2c(C)c(C(=O)NCCC#N)sc2=O)cc1	none (no result: Chronic BCR inh, D1 ag, D1 antag, D1 PAM)
Cc1ccc(NC(=O)C(Cc2c[nH]c3ccccc23)NC(=O)OC(C)(C)C)c(C)c1 (centres undefined)	D1 antag -35 (no result: Chronic BCR inh, D3 antag)
CCOc1cc2sc(N3CCC(C(=O)Nc4ccc(C)cc4)CC3)nc2cc1Br	D1 antag -57.8 (no result: Chronic BCR inh, D3 antag)
O=C(NCCc1ccc(F)cc1)Nc1ccc([N+](=O)[O-])cc1	D1 antag -49
COc1ccc(CCNC(=O)c2cnn(-c3ccc(F)cc3)c2C2CCN(C(=O)OC(C)(C)C)CC2)cc1OC	none (no result: Chronic BCR inh, D3 antag)
